Measurements published in PubChem BioAssay (NCI).
This is part of a sample that, as a whole, favours compounds with a hit. Of some 79,000 tested, about 15% had one in any assay. Activity calls are given as the source filed them. Rule as the data show it: active = growth inhibition above about 70%; inactive = the rest.

Key:
[1] = NCI Yeast Anticancer Drug Screen. Data for the rad52 strain (AID 147);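 also: 0% = growth of vehicle-treated control cultures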; details: S. cerevisiae rad52 mutant growth inhibition, active compounds read high
Summary of the method: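 Vehicle-treated cultures served as the reference for growth inhibition of compound-exposed yeast bearing a DNA repair mutation.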

[2] = NCI Yeast Anticancer Drug Screen. Data for the wt1 strain (AID 149);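 also: 0% = growth of vehicle-treated wt1 cultures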; details: S. cerevisiae wt1 strain (SPY 50644) growth inhibition, active compounds read high
Summary of the method: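 Measured: growth of wt1 yeast under compound versus vehicle treatment, reported as inhibition.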

[3] = NCI Yeast Anticancer Drug Screen. Data for the rad50EPP+ strain (AID 151);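 also: 0% = growth of vehicle-treated control cultures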; details: S. cerevisiae rad50 mutant strain, active compounds read high
Summary of the method: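 In this screen, rad50EPP+ yeast were exposed to compounds. Growth inhibition was scored against vehicle-treated controls.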

[4] = NCI Yeast Anticancer Drug Screen. Data for the mgt1 strain (AID 153); details: S. cerevisiae mgt1 mutant growth inhibition, active compounds read high
Summary of the method: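 mgt1 strain exposed; growth vs vehicle control recorded as inhibition.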

[5] = NCI Yeast Anticancer Drug Screen. Data for the rad50 strain (AID 155);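 also: 0% = growth of vehicle-only cultures of the same strain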; details: S. cerevisiae rad50 strain growth inhibition, active compounds read high
Summary of the method: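 Growth of the mutant yeast was measured after compound exposure and referenced to vehicle-treated cultures.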

[6] = NCI Yeast Anticancer Drug Screen. Data for the mec2-1 strain (AID 157); details: S. cerevisiae mec2-1 strain, active compounds read high
Summary of the method: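 Vehicle-treated cultures served as reference for growth inhibition of compound-exposed mec2-1 yeast.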

[7] = NCI Yeast Anticancer Drug Screen. Data for the sgs1 mgt1 strain (AID 161);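 also: 0% = growth of cultures given vehicle only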; details: S. cerevisiae sgs1 mgt1 strain, active compounds read high
Summary of the method: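 Mutant yeast exposed to compound; growth scored against vehicle-only wells.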

[8] = NCI Yeast Anticancer Drug Screen. Data for the CLN2oe strain (AID 163);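 also: 0% = growth of vehicle-only control cultures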; details: S. cerevisiae CLN2oe strain, active compounds read high
Summary of the method: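 Inhibition relative to vehicle-treated yeast is reported. Cells: strain with genetic alteration in cell-cycle control, grown with compound.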

[9] = NCI Yeast Anticancer Drug Screen. Data for the cln2 rad14 strain (AID 165);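 also: 0% = growth equal to vehicle treated cultures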; details: S. cerevisiae cln2 rad14 strain, active compounds read high
Summary of the method: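 Each compound was tested on cln2 rad14 yeast. Inhibition of growth was calculated against vehicle-exposed controls.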

[10] = NCI Yeast Anticancer Drug Screen. Data for the bub3 strain (AID 167); details: S. cerevisiae bub3 mutant strain, active compounds read high
Summary of the method: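 Whole-cell yeast assay. The mutant strain was incubated with compounds, and growth inhibition was determined by comparison with vehicle-treated cells.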

[11] = NCI Yeast Anticancer Drug Screen. Data for the mlh1 strain (AID 171);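 also: 0% = growth of vehicle-treated control cultures of the same strain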; details: S. cerevisiae mlh1 strain growth inhibition, active compounds read high
Summary of the method: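 Vehicle-normalised growth inhibition of a repair- or checkpoint-altered yeast strain following compound treatment.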

[12] = NCI Yeast Anticancer Drug Screen. Data for the sgs1 strain (AID 173);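 also: 0% = growth of vehicle-only control cultures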; details: S. cerevisiae sgs1 mutant, active compounds read high
Summary of the method: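 Screen format: yeast with repair or checkpoint alterations, compound exposure, growth read relative to vehicle.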

[13] = NCI Yeast Anticancer Drug Screen. Data for the mlh1 rad18 strain (AID 175); details: S. cerevisiae mlh1 rad18 strain growth inhibition, active compounds read high
Summary of the method: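 Vehicle-treated cultures served as the reference for growth inhibition in a yeast strain carrying DNA damage repair alterations exposed to each compound.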

[14] = NCI Yeast Anticancer Drug Screen. Data for the rad18 strain (AID 177); details: S. cerevisiae rad18 mutant growth inhibition, active compounds read high
Summary of the method: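 Test articles were incubated with altered yeast defective in DNA damage repair. Results are given as inhibition of growth versus vehicle.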

[15] = NCI Yeast Anticancer Drug Screen. Data for the rad14 strain (AID 159);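 also: 0% = growth of vehicle-treated control cultures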; details: S. cerevisiae rad14 strain growth inhibition, active compounds read high
Summary of the method: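 Here, inhibition of yeast growth was measured after compound exposure, using a strain with a genetic defect in DNA damage repair and vehicle-treated cultures as the reference.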

[16] = NCI Yeast Anticancer Drug Screen. Data for the wt2 strain (AID 169);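 also: 0% = growth of vehicle-treated yeast cultures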; details: S. cerevisiae wt2 strain growth inhibition, active compounds read high
Summary of the method: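 Inhibition of yeast growth was determined after compound treatment, normalised to controls receiving only vehicle.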

[17] = at 5.0 µM (retest, dose inferred, filed as 0.5)
[18] = at 50.0 µM (retest, dose inferred, filed as 5.0)

Measured: growth inhibition

Oc1ccc2ccccc2c1C(c1ccc(Cl)cc1)c1c(O)ccc2ccccc12
active: [1]; at 100.0 µM 84% | [2]; at 100.0 µM 84% | [4]; at 100.0 µM 88% | [5]; [17] 99% | [5]; [18] 99% | [5]; at 100.0 µM 89% | [6]; [17] 99% | [6]; [18] 99% | [6]; at 50.0 µM 83.9% | [6]; at 100.0 µM 84% | [7]; [18] 94% | [8]; at 33.0 µM 83% | [8]; at 100.0 µM 82% | [9]; [18] 95% | [9]; at 50.0 µM 76.8% | [10]; [18] 92% | [10]; at 50.0 µM 78.2% | [10]; at 100.0 µM 87% | [11]; at 100.0 µM 85% | [12]; at 100.0 µM 88% | [13]; [17] 99% | [13]; [18] 99% | [14]; at 100.0 µM 87%
inactive: [1]; at 1.2 µM -39% | [1]; at 3.7 µM -23% | [1]; at 11.0 µM -17% | [1]; at 33.0 µM 51% | [2]; at 1.2 µM 15% | [2]; at 3.7 µM -17% | [2]; at 11.0 µM 2% | [2]; at 33.0 µM 55% | [3]; at 1.2 µM -50% | [3]; at 3.7 µM -61% | [3]; at 11.0 µM -55% | [3]; at 33.0 µM -50% | [3]; at 100.0 µM -44% | [4]; at 1.2 µM -34% | [4]; at 3.7 µM -26% | [4]; at 11.0 µM -14% | [4]; at 33.0 µM 43% | [5]; at 1.2 µM -3% | [5]; at 3.7 µM 3% | [5]; at 11.0 µM 12% | [5]; at 33.0 µM 55% | [5]; at 50.0 µM 68.3% | [6]; at 1.2 µM -72% | [6]; at 3.7 µM -67% | [6]; at 11.0 µM -39% | [6]; at 33.0 µM 56% | [7]; [17] -2% | [7]; at 50.0 µM 19.4% | [8]; at 1.2 µM 0% | [8]; at 3.7 µM 5% | [8]; at 11.0 µM 21% | [9]; [17] 56% | [10]; at 1.2 µM -6% | [10]; at 3.7 µM -15% | [10]; [17] 29% | [10]; at 11.0 µM -1% | [10]; at 33.0 µM 39% | [11]; at 1.2 µM -41% | [11]; at 3.7 µM -25% | [11]; at 11.0 µM -32% | [11]; at 33.0 µM 26% | [12]; at 1.2 µM -29% | [12]; at 3.7 µM -39% | [12]; at 11.0 µM -25% | [12]; at 33.0 µM 38% | [13]; at 50.0 µM 54% | [14]; at 1.2 µM -30% | [14]; at 3.7 µM -8% | [14]; at 11.0 µM 2% | [14]; at 33.0 µM 50%

CN(N=O)N1C(=O)SCC(c2ccccc2)(c2ccccc2)C1=O
inactive: [1]; at 1.2 µM -2% | [1]; at 3.7 µM 1% | [1]; at 11.0 µM 6% | [1]; at 33.0 µM 16% | [1]; at 100.0 µM 42% | [2]; at 1.2 µM -3% | [2]; at 3.7 µM -5% | [2]; at 11.0 µM -3% | [2]; at 33.0 µM -3% | [2]; at 100.0 µM 4% | [3]; at 1.2 µM -4% | [3]; at 3.7 µM 0% | [3]; at 11.0 µM 0% | [3]; at 33.0 µM 2% | [3]; at 100.0 µM 3% | [4]; at 1.2 µM -1% | [4]; at 3.7 µM 1% | [4]; at 11.0 µM 1% | [4]; at 33.0 µM -1% | [4]; at 100.0 µM 3% | [6]; at 1.2 µM 0% | [6]; at 3.7 µM 1% | [6]; [17] 10% | [6]; at 11.0 µM 1% | [6]; at 33.0 µM 5% | [6]; [18] 40% | [6]; at 50.0 µM 32.2% | [6]; at 100.0 µM 27% | [15]; at 1.2 µM 1% | [15]; at 3.7 µM -5% | [15]; at 11.0 µM -3% | [15]; at 33.0 µM -10% | [15]; at 100.0 µM -4% | [7]; [17] 9% | [7]; [18] 64% | [7]; at 50.0 µM 48.5% | [8]; at 1.2 µM -1% | [8]; at 3.7 µM 4% | [8]; at 11.0 µM 4% | [8]; at 33.0 µM 2% | [8]; at 100.0 µM 9% | [9]; [17] -26% | [9]; [18] 16% | [9]; at 50.0 µM 10.7% | [10]; at 1.2 µM -2% | [10]; at 3.7 µM 1% | [10]; [17] 3% | [10]; at 11.0 µM 12% | [10]; at 33.0 µM 15% | [10]; at 50.0 µM 66.2% | [10]; at 100.0 µM 26% | [16]; at 1.2 µM -1% | [16]; at 3.7 µM -1% | [16]; at 11.0 µM -1% | [16]; at 33.0 µM 1% | [16]; at 100.0 µM 11% | [11]; at 1.2 µM 3% | [11]; at 3.7 µM -1% | [11]; at 11.0 µM 1%
active: [10]; [18] 70%
